Consider 20 compounds from ChEMBL document CHEMBL3988442, “University of Dundee, Small-Polar-MMV Screening Library” (2021).

For this test, the target named is AMP-activated protein kinase, AMPK (Homo sapiens) (UniProt P54646+O43741+P54619+Q9UGJ0+Q9Y478+Q13131+Q9UGI9). Put plainly: AMP-dependent Kinase enzyme assay. An in vitro enzyme assay that detects ADP turnover that is directly proportional to AMPK activity. This uses naive AMPK that is activated during the assay with MK-8722. The format is functional. Also on record: scale not given: direction of the effect not stated beside the values. Conditions: 30 µM.
`CCCC(=O)Nc1cccc(C(=O)N(C)CCCC2CCCO2)c1` (stereo not given): the Percent Effect was determined as 7.97%.
On to `Cc1c(NCCO)cccc1OC1CCCC1`, for which the Percent Effect is -6.27%.
Consider `COCCN(C)C[C@@H]1CN(c2cc(C)nc3ccccc23)C[C@@H]1CO`, for which the Percent Effect was -6.62%.
Then `COCCN(Cc1ccccn1)C(=O)Nc1cccnc1-n1cccn1`, with -0.778%; and `Cc1cc(CC(=O)NC2CCCN(c3ccccc3Cl)C2=O)n[nH]1` (stereo not given), with 4.62%.
Then `O=C(NCc1cccnc1N1CCCCC1)c1ccc2cc[nH]c2c1`, with 1.26%.
Turning to `Cc1ccccc1[C@@H]1CN(CCCS(=O)(=O)N(C)C)C[C@H]1C(=O)O`, the Percent Effect was -1.92%.
Then `COC(=O)C(NC(=O)c1cc(C)ccc1C)c1cccnc1` (stereo not given), with 1.93%.
As to `CN(Cc1cnc(N)nc1)C(=O)C1CCN(C(=O)C2CCCC2)CC1`, the Percent Effect was -0.173%.
Take `CCCn1ccnc1-c1cccc(NC(=O)C2CCCOC2)c1` (stereo not given): the Percent Effect is -0.71%.
Then `Cn1ncc2c1CCCC2NCc1cccnc1` (stereo not given), with 5.94%; and `Cc1ccc(-c2noc(C3CCN3C(=O)c3c(C)noc3C)n2)s1` (stereo not given), with 5.86%.
The value for `COc1ccccc1CCNC(=O)CNCC1CN(C)CCO1` (stereo not given) was -4.87%.
The value for `Cc1csc(C(C)(C)NCC(=O)N(C)Cc2ccc(C)o2)n1` was -7.36%.
Turning to `CCCS(=O)(=O)NCc1ncc(C)c(OC)c1C`, the Percent Effect amounted to 6.9%.
Then `O=C1NCC(C(=O)NCc2ccccc2CN2CCOCC2)N1` (stereo not given), with -5.09%; and `CN(C)c1ccccc1C(=O)N1CCCC(c2ccc(C(=O)O)cc2)C1` (stereo not given), with -3.47%; and `Cc1noc(C)c1CN(C)C(=O)c1nc(N2CCCC2)ncc1Cl`, with 3.43%.
Then `COc1ccc(C(=O)N2C[C@@H](NC(=O)N(C)C)[C@H](C(C)C)C2)c(OC)n1`, with 1.82%.
Take `CC(C)n1ccc(C(=O)OCC2CC(=O)N(Cc3ccccc3)C2)n1` (stereo not given): the Percent Effect stood at 7.89%.
